Compound activity: PubChem BioAssay, National Center for Advancing Translational Sciences (NCATS)
Only some compounds are listed: those with a hit (about 7% of all), similar ones and a draw of the others.
HP1b chromo inh = HTS for Inhibitors of HP1-beta Chromodomain Interactions with Methylated Histone Tails; hit rate 0.56% among 390,000; Chromobox protein homolog 1 (Homo sapiens), P83916; AID 540317, 2011; AlphaScreen HP1-beta / biotin-H3K9me3 peptide binding; Potency, µM (titrated, usually from 114 µM), for inactives: top-dose activity change, negative = inhibition, hits mostly inhibitors; further: potency means the concentration at half of the fitted maximal effect; nearly all actives have a fitted effect of over 70% in size
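Compound inhibition of the preformed complex between 50 nM HP1-beta and 50 nM biotinylated H3K9me3 peptide was read by AlphaScreen. Buffer was PBS pH 7.4 with 0.01% Tween-20. Incubations ran 30 min at room temperature, with 10 ug/mL donor/acceptor beads.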
JMJD2A Tudor = qHTS Assay for Inhibitors of JMJD2A-Tudor Domain; Lysine-specific demethylase 4A (Homo sapiens), O75164; AlphaScreen JMJD2A-Tudor / H3K4me3 peptide binding; Potency, µM (doses to about 114 µM), for the others: at the highest dose activity change, negative = inhibition, actives largely listed as inhibitors; hit rate 4.4% among 390,000; further: potency means the concentration at half of the fitted maximal effect; on the % scale 0 is the no-effect control and ±100 the full control effect; nearly all actives have a fitted effect of over 50% in size
PI5P4Ka inh = qHTS for Inhibitors of phosphatidylinositol 5-phosphate 4-kinase (PI5P4K); max response, %; PI5P4Kalpha enzyme, ADP-Glo luminescence, 60 min; active compounds read low; hit rate 1.2% among 330,000; Phosphatidylinositol 5-phosphate 4-kinase type-2 alpha (Homo sapiens), P48426; active means max response of -50% or lower; inconclusive means between -30% and -50%; inactive means -30% or higher; further: value at the top dose of about 77 µM; on the % scale 0 is the no-effect control and ±100 the full control effect
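Luminescence from ADP-Glo served as readout of PI5P4Kalpha activity in a qHTS format. Reaction: enzyme, substrate, compound, ATP at 5 microM final, 60 min at RT.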
PLK1 PBD block = qHTS for Inhibitors of PLK1-PDB (polo-like kinase 1 - polo-box domain): Primary Screen; hit rate 2.8% among 360,000; Potency, µM, for inactives: max response, negative = inhibition, actives largely listed as inhibitors; Serine/threonine-protein kinase PLK1 (Homo sapiens), P53350; AID 720504, 2013; Plk1 PBD binding of FITC phosphopeptide, fluorescence polarization; further: potency means the concentration at half of the fitted maximal effect; series mostly up to about 57 µM; on the % scale 0 is the no-effect control and ±100 the full control effect; nearly all actives have a fitted effect of over 65% in size
Target sequence (P53350 whole entry, looked up, the tested form may be a part): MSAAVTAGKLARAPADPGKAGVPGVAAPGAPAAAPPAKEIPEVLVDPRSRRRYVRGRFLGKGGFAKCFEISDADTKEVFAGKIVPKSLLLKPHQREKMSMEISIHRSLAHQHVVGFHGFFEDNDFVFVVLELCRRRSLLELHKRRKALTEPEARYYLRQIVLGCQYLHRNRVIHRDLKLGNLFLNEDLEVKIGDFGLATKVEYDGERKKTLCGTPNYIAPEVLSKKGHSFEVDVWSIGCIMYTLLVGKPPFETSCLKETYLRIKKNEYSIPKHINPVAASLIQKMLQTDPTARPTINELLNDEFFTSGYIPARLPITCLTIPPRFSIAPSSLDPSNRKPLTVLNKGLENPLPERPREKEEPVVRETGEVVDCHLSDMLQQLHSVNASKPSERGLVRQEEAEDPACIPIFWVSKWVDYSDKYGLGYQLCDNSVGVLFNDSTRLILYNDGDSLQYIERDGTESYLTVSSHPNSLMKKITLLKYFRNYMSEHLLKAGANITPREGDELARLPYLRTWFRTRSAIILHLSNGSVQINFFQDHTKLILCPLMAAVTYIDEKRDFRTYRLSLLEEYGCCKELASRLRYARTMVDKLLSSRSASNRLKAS
BAZ2B block = qHTS Assay for Inhibitors of BAZ2B; AlphaScreen BAZ2B-H3K14Ac peptide displacement; Potency, µM (titrated, usually from 114 µM), without a hit: at the top dose activity change, negative = inhibition, usual class: inhibitors; hit rate 4.4% among 360,000; AID 504333, 2011; further: potency means the concentration at half of the fitted maximal effect; on the % scale 0 is the no-effect control and ±100 the full control effect; nearly all actives have a fitted effect of over 60% in size
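In this displacement format the biotinylated H3(5-23) peptide acetylated at Lys14 serves as ligand at 50 nM, with BAZ2B at 50 nM in PBS pH 7.4 containing 0.01% Tween-20. Donor and acceptor beads are 10 ug/mL final.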
KAT2A inh = qHTS Assay for Inhibitors of GCN5L2; Histone acetyltransferase KAT2A (Homo sapiens), Q92830; GCN5L2 HAT assay, ThioGlo1 CoA-SH fluorescence; Potency, µM (titrated, usually from 58.9 µM), inactives show top-dose activity change, negative = inhibition, usual class: inhibitors; hit rate 0.21% among 390,000; AID 504327, 2011; further: potency means the concentration at half of the fitted maximal effect; on the % scale 0 is the no-effect control and ±100 the full control effect
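Fluorescence readout, Ex340nm/Em540nm: ThioGlo1 (50uM final) reacts with free CoA thiol released as 20nM GCN5L2 acetylates H3(1-25) peptide (75uM) using acetyl-CoA (70uM). Compound and enzyme sat 15 min beforehand; 20 min room-temperature reaction.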
* hit, by the source's call; ? = inconclusive; . = no result shown; [ ] = dose if it differs, or a comment. Unless noted, the call rests on the fitted dose curve; in most records, active means well fitted curve in the direction sought with a large enough effect; inconclusive means small, poorly fitted or top-dose-only effect, or another doubt; inactive means no such curve, though single readings can be large; an effect the other way counts as inactive or inconclusive.

SMILES	HP1b chromo inh	JMJD2A Tudor	PI5P4Ka inh	PLK1 PBD block	BAZ2B block	KAT2A inh
Clc1cccc(Cl)c1CN1CCN(c2ccccc2)CC1	?	3.2µM*	.	-6%	35µM*	1%
C[C@@H]1O[C@H](O[C@@H]2C[C@@H](O)[C@]3(CO)[C@H]4[C@H](O)C[C@]5(C)[C@@H](C6=CC(=O)OC6)CC[C@@]5(O)[C@@H]4CC[C@]3(O)C2)[C@@H](O)[C@H](O)[C@H]1O	.	.	.	.	.	-4%
O=S(=O)(O)c1cc(O)ccc1O	?	79µM*	-1	-1%	3%	-4%
CCOC(=O)c1cccc([P+](=O)O)c1	18%	28µM*	6	0%	0%	2%
COc1ccccc1N1C(=O)NC(=O)/C(=C/c2ccc3c4c(cccc24)CC3)C1=O	11%	?	-58*	7.5µM*	?	-32%
c1ccc2sc(C3(N4CCCC4)CCCCC3)cc2c1	.	.	.	.	.	-13%
CCOP(=S)(OCC)OCCSCC	.	.	.	.	.	0%
CCN(CC)c1ccc(/C=C2\C(=O)NC(=S)N(c3ccc(OC)cc3OC)C2=O)o1	-15%	-26%	7	121%	.	.
COc1cccc(CNCCc2ccccc2)c1OC	8%	-12%	2	-7%	-11%	-15%
Cc1nn2c(=O)cc(N3CCNCC3)nc2s1	.	-2%	.	.	.	.
C[C@@H]1Cc2c(Cl)cc(C(=O)N[C@@H](Cc3ccccc3)C(=O)O)c(O)c2C(=O)O1	.	.	.	.	.	-8%
Cc1ccc(-c2nnc(Nc3ccc(O)cc3)c3ccccc23)cc1S(=O)(=O)N1CCOCC1	13%	?	.	.	-20%	0%
C/C(CC(=O)Nc1cc(C)ccn1)=N\NC(=O)c1ccncc1	25%	-1%	6	-14%	?	-5%
CC(C)n1c(O)c(C2c3cc(Cl)ccc3Oc3[nH]c(=O)n(C(C)C)c(=O)c32)c(=O)[nH]c1=O (stereo unspecified)	9%	-16%	?	1.3µM*	-24%	28µM*
N#Cc1cccc(NC(=O)N2CC[C@@]3(CCCN(C(=O)Oc4ccccc4)C3)C2)c1	.	.	.	.	.	-5%
CCCOP(=O)(c1ccc(N(C)C)cc1)C(O)c1ccc(Cl)cc1Cl (stereo unspecified)	-16%	?	-5	-18%	-27%	-4%
C[C@H](N)[C@@H](O)c1ccccc1	.	.	.	.	.	-2%[21.4 µM]
COc1cccc(CNCCc2ccc(F)cc2)c1	4%	?	5	-3%	40µM*	7%
CC(=O)OCC1=C(C(=O)O)N2C(=O)[C@@H](NC(=O)CCC[C@@H](N)C(=O)O)[C@H]2SC1	.	.	.	.	.	8%
S=c1[nH]c2ccccc2[nH]1	-5%	?	0	-17%	-12%	-4%
N#CC(C#N)=NNc1ccc([N+](=O)[O-])cc1	?	?	-20	6%	40µM*	1%
COc1ccc(CCNCC2CCCO2)cc1 (stereo unspecified)	?	28µM*	0	-12%	?	0%
CCN1CC2(OC(=O)c3ccccc3NC(C)=O)CCC(OC)[C@]34C1[C@H](CC23)[C@@]1(O)C[C@H](OC)[C@H]2CC4C1(O)[C@H]2OC (stereo partly specified)	.	.	.	.	.	-5%
CN1CCC2(CC1)N=C(c1ccc(F)cc1)C(=S)N2	?	32µM*	9	?	-1%	-5%
CN1C(=O)C(=Cc2ccccc2OCc2ccc(C(=O)O)cc2)C(=O)N(C)C1=O	36%	-11%	-24	12µM*	2%	-2%
SMILES	HP1b chromo inh	JMJD2A Tudor	PI5P4Ka inh	PLK1 PBD block	BAZ2B block	KAT2A inh
COc1cc(C(c2c(C)[nH]n(-c3ccccc3)c2=O)c2c(C)[nH]n(-c3ccccc3)c2=O)cc(OC)c1OC	-8%	?	.	2.1µM*	45µM*	-9%
CC[C@@]1(O)C(=O)OCc2c1cc1n(c2=O)Cc2cc3ccccc3nc2-1	16%	-17%	.	.	-3%	?
COC(=O)[C@@H]1C[C@H](OC(C)=O)C(=O)[C@H]2[C@@]1(C)CC[C@H]1C(=O)O[C@H](c3ccoc3)C[C@]21C	.	.	.	.	.	-4%
CCOC(=O)C1CCN(/C=C2/C(=O)NC(=S)N(c3ccccc3F)C2=O)CC1	13%	1%	-22	0%	-10%	-17%
CCOC(=O)[C@]12Cc3cc(C)ccc3[C@H]1N(C1CCCCC1)C(=O)c1cc(OC)ccc12	.	.	-11	2.4µM*	.	.
Clc1ccccc1CN1CCN(c2ccccc2)CC1	?	3.5µM*	.	-4%	50µM*	-8%
CCC1(C)CC(C(N)=S)CCO1 (stereo unspecified)	?	56µM*	-8	2.1µM*	?	?
C=CC[C@]1(O)CC[C@H]2[C@@H]3CCC4=CC(=O)CCC4=C3C=C[C@@]21C	.	.	.	.	.	-19%
CCOC(=O)c1c(-n2c(C)cc(C=C3C(=O)NC(=S)NC3=O)c2C)sc2c1CCCC2	-7%	?	-63*	0.3µM*	?	3%
COc1ccccc1-n1c(-c2ccoc2)nc2ccccc2c1=O	14%	-3%	-5	-12%	11%	-5%
COc1ccccc1CCNCc1cccc(C(F)(F)F)c1	12%	-31%	-8	2%	8%	-3%
CC(C)(C)C1CCc2onc(C(=O)O)c2C1 (stereo unspecified)	42%	-5%	-10	2%	-19%	2%
Oc1cc2c(cc1O)[C@H]1c3ccccc3CN[C@H]1CC2	.	.	.	.	.	0%
CCN(CC)S(=O)(=O)c1ccc(NN=C(C#N)C#N)cc1	?	?	-58*	-4%	?	-24%
COc1ccc(Br)cc1CNCCc1ccc2c(c1)OCO2	?	25µM*	3	-7%	.	.
Oc1ccc(/C=N/NP(=S)(c2ccccc2)c2ccccc2)c(O)c1O	-11%	?	-51*	11µM*	?	-9%
Cn1c(O)c(C(=Nc2ccccc2)SCc2ccccc2Cl)c(=O)n(C)c1=O	20%	-22%	-12	-10%	50µM*	-16%
Cc1cc(/C=C2/C(=O)NC(=O)N(c3ccc(Br)cc3)C2=O)c(C)n1C	9%	-12%	-15	-6%	-8%	-10%
